Screening results deposited in PubChem BioAssay by National Center for Advancing Translational Sciences (NCATS).
aSyn yeast inh: inhibitors of alpha-synuclein toxicity in yeast; Yeast expressing alpha-synuclein, growth rescue, BacTiter-Glo, 24 h; Potency, µM (doses to about 46.1 µM), for the others: at the top dose growth rescue (activation), most hits filed as activators; 370,000 tested, 0.14% active; note: % of control where 0% means no effect; nearly all actives have a fitted effect of over 65% in size
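Readout is rescue of growth in alpha-synuclein-expressing yeast, so inhibitors of toxicity appear as activators. Growth after 24 hr at 30 deg C in galactose medium is quantified by luminescence.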
TDP-43 yeast inh: inhibitors of TDP-43 toxicity in yeast | TDP-43 expressing yeast growth rescue, BacTiter-Glo, 24 h | AID 652104 | 410,000 tested, 1.8% active | Potency, µM (doses to about 46.1 µM), without a hit: at the top dose growth rescue (activation), usual class: activators; note: % of control where 0% means no effect; nearly all actives have a fitted effect of over 50% in size
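Luminescence from BacTiter-Glo reports growth of TDP-43-expressing yeast after 24 hr at 30 deg C with compound. Cells were raffinose-pregrown to mid-log, then seeded in galactose medium at OD600=0.02.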
Abeta rescue: compounds reversing amyloid beta toxicity in yeast; yeast expressing A-beta42, growth rescue, OD600, 48 h; response scale: 0% DMSO, 100% iron-clioquinol control; Potency, µM (series often up to 46.1 µM), usual class: activators; 410,000 tested, 0.063% active; note: nearly all actives have a fitted effect of over 55% in size
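Growth rescue measured by 600 nm absorbance after 48 h yeast culture at 30 C with compound. Values normalized between DMSO and an equimolar ferric chloride plus clioquinol control.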
FUS suppressor: FUS proteinopathy suppression in yeast. AID 1347120. S. cerevisiae FUS-expressing, growth rescue, OD600, 24 h. Potency, µM (highest dose often 76.6 µM), actives largely listed as activators. 390,000 tested, 0.24% active;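 note: plate controls were DMSO vehicle for no effect and reference control for full effect; nearly all actives have a fitted effect of over 55% in size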
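FUS-expressing yeast, raffinose-pregrown, induced in 2% galactose minimal medium at OD 0.005; compounds in a dilution series, 24hr at 30C. Growth restoration read as absorbance at 600 nm. CP55940 positive control, DMSO negative.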
* = called active by the depositor; i = inactive; ? = inconclusive; . = no result shown; [ ] = another dose, or the depositor's remark. An excerpt weighted towards active compounds, which were near 2.1% of everything screened. Calls come from the whole dose curve; as a rule, active = well fitted curve in the direction sought with a large enough effect; inconclusive = small, poorly fitted or top-dose-only effect, or another doubt; inactive = no such curve, though single readings can be large; an effect the other way counts as inactive or inconclusive. Potency is the fitted concentration of half-maximal effect.

SMILES	aSyn yeast inh	TDP-43 yeast inh	Abeta rescue	FUS suppressor
CC(/C=C/c1ccc2c(c1)OCO2)=N/NC(=O)COc1ccc(C)cc1	2%	8%	i	.
CCOC(=O)/C=C/c1cnn(-c2ccccc2)c1	0%	13%	i	.
COc1ccc(CS(=O)(=O)/C(Cl)=C(/Cl)C(=O)Nc2ccc(OC)nc2)cc1	?	13µM*	i	i
CCC(C(=O)Nc1nc(C)cs1)c1ccccc1 (stereo unspecified)	5%	?	i	i
Cc1noc2ncnc(N3CCN(c4ccccc4F)CC3)c12	?	22µM*	i	i
CC(=O)Nc1ccc(NCN2C(=O)[C@@H]3[C@H]4CC[C@H](C4)[C@@H]3C2=O)cc1	1%	6.3µM*	i	.
CCOC(=O)c1[nH]c2c(c1Cc1ccccc1C)C(=O)CC(c1ccccc1)C2 (stereo unspecified)	.	-3%	i	i
CCCNC(=O)c1oc2ccc3c(c2c1C)C(=O)CC(C)(C)O3	-2%	14µM*	i	i
COc1ccc([C@H]2CC(=O)C=C(c3cccc4c3sc3ccccc34)C2)cc1OC	10%	-1%	i	i
Cc1cccc(/C(N)=N/OC(=O)Cc2cccc3ccccc23)c1	-29%	11µM*	i	i
C[C@@H]1O[C@H](C2CCCC2)CC2=C1C(=O)OC(C)(C)O2	1%	?	i	i
Cc1ccc2nc(CN3CCN(S(=O)(=O)c4ccc(F)cc4)CC3)oc2c1	.	16µM*	i	i
CCOC(=O)c1[nH]c2ccccc2c1NC(=O)c1ccccc1OC	.	25µM*	i	i
CCOC(=O)CS(=O)(=O)c1nc(-c2ccccc2)cc(C(F)(F)F)n1	-15%	22µM*	i	i
CCOC(=O)C1CCN(C(c2cc3ccc(C)c(C)c3[nH]c2=O)c2nnnn2C2CCCCC2)CC1 (stereo unspecified)	13%	0%	i	35µM*
O=C(COC(=O)c1cccc(Br)c1)NCCc1ccc(F)cc1	3%	13µM*	?	i
CCn1c(SCC(=O)O)nc2ccccc21	3%	17%	i	i
O=C(COc1ccccc1)Nc1nnc(-c2ccc(Cl)s2)o1	18µM*	8.9µM*	?	i
O=C(Oc1c(Cl)cc(Cl)c2cccnc12)c1ccco1	3.5µM*	?	i	.
COC(=O)Cc1cc(=O)n(-c2ccccc2)[nH]1	18%	-2%	i	i
CCc1ccc(CCC(=O)Nc2ccc(Br)cc2)o1	-25%	22µM*	i	i
Cc1ccccc1C(=O)Nc1cccc(NC(=S)NC(=O)c2cccs2)c1	-3%	12%	i	i
O=C(NCC1CCOCC1)c1ccc(-c2ccc(F)c(F)c2)c2ccoc12	9%	25µM*	i	i
O=[N+]([O-])c1ccccc1OCc1nc(-c2cccs2)no1	3%	13µM*	i	i
COc1ccc(OC)c(NC(=O)CCc2c(C)nc3c(-c4ccccc4)c(C)nn3c2C)c1	.	20µM*	i	?
SMILES	aSyn yeast inh	TDP-43 yeast inh	Abeta rescue	FUS suppressor
Cn1nnc(NC(=S)NC(=O)c2cccs2)n1	-16%	11%	i	i
COc1ccc2oc(C(=O)N(C)CCOc3ccc(Cl)cc3)c(C)c2c1	-2%	16%	i	i
CCn1ccc2cc(S(=O)(=O)N3CCCN(C(=O)Nc4ccccc4F)CC3)ccc21	1%	?	i	i
O=C(O)CC12CC3CC(C1)CC(n1cncn1)(C3)C2	0%	-2%	i	i
O=C(c1cc(COc2ccc(F)cc2Cl)on1)N1CCN(C2CCCCC2)C(=O)C1	20%	20µM*	i	.
O=C(Cc1ccc(NC(=O)C2CCCN(C(=O)C3CCCC3)C2)cc1)Nc1ccc(C(=O)N2CCOCC2)cc1 (stereo unspecified)	1%	10%	i	i
Cc1cc(C)n(-c2ccc(C(=O)N3CCc4ccccc43)cc2)n1	-3%	11µM*	i	i
CCOC(=O)CCS(=O)(=O)c1nc(-c2ccccc2)cc(C(F)(F)F)n1	-6%	16µM*	i	.
CCC(C(=O)OCC(=O)Nc1ccc(SC(F)F)cc1)c1ccccc1 (stereo unspecified)	0%	10µM*	?	i
